Experimental data as given in PubChem BioAssay (NCI).
Compounds without any hit were thinned out: in the full panel of roughly 83,000, 20% have a hit.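 Testing used 96-well plates and a 48-hour single-concentration exposure. Example: -40 means 40% of the starting cells died.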 A number with no mark means an inactive call. Activity calls are given as the source filed them. How the source made its calls: active means growth percent below 10; inactive means the rest.

Experiments:
Assay in all cases: NCI-60 one-dose screen, 48 h (100 = growth as untreated, 0 = no growth, -100 = all killed)
Settings in all cases: 10 µM unless noted
[1] = system: NCI-H23 lung
[2] = system: NCI-H226 lung
[3] = system: NCI-H322M lung
[4] = system: HOP-62 NSCLC
[5] = system: NCI-H460 lung
[6] = system: NCI-H522 lung
[7] = system: A549/ATCC NSCLC
[8] = system: 786-0 renal
[9] = system: COLO 205 colon
[10] = system: DU-145 prostate
[11] = system: K-562 leukemia
[12] = system: MALME-3M melanoma
[13] = system: MDA-MB-231 breast
[14] = system: RXF 393 renal
[15] = system: SF-268 CNS
[16] = system: SF-295 CNS
[17] = system: SF-539 CNS
[18] = system: UACC-257 melanoma
[19] = system: M14 melanoma

| SMILES | growth [1] | growth [2] | growth [3] | growth [4] | growth [5] | growth [6] | growth [7] | growth [8] | growth [9] | growth [10] | growth [11] | growth [12] | growth [13] | growth [14] | growth [15] | growth [16] | growth [17] | growth [18] | growth [19] |
| --- | --- | --- | --- | --- | --- | --- | --- | --- | --- | --- | --- | --- | --- | --- | --- | --- | --- | --- | --- |
| O/N=C/c1ccncc1 | 101% | 107% | 110% | 104% | 106% | 83.7% | 96.5% | 109% | 108% | 103% | 106% | 98.7% | 118% | 122% | 111% | 96% | 115% | 100% | 115% |
| COc1cc(C2CC(c3cccc(Nc4ccnc5cc(Cl)ccc45)c3)=NN2C=O)cc(OC)c1OC (configuration not stated) | 4.02% (active) | 2.98% (active) | 32.5% | 1.34% (active) | 7.22% (active) | -4.52% (active) | 18.4% | 11.3% | -22.6% (active) | -2.32% (active) | 19.4% | -5.46% (active) | 6.76% (active) | -25.1% (active) | 25.3% | -11.6% (active) | -26.3% (active) | 37.6% | -26.7% (active) |
| C/C(=N\NC(=O)CSc1nc2ccccc2c(=O)n1CCc1ccc(S(N)(=O)=O)cc1)c1ccc(Br)cc1 | 60.4% | 95.2% | 97.2% | 77.4% | 30.8% | 62.5% | 47.3% | 49.8% | 93.6% | 99% | 54.3% | 54.4% | 36.9% | 99.1% | 99.4% | 89.9% | 83.1% | 83.3% | 70.3% |
| COc1ccc2nc3ccccc3c(NCc3ccc(C)cc3)c2c1 | 28.3% | 42.1% | 30.3% | 39% | 10% | 26.4% | 19.3% | 15.8% | -40.6% (active) | 21.6% | 2.71% (active) | 22.1% | 33.6% | 6.17% (active) | 48.4% | 23.6% | 10.7% | -7.97% (active) | 28.7% |
| O=C1/C(=C/c2ccccc2)SC(=Nc2ccccc2)N1Nc1ccccc1 | 13.8% | -40.1% (active) | 26.9% | 39.4% | -25.2% (active) | -5.53% (active) | 15.5% | -31.4% (active) | 0.201% (active) | 22% | 4.55% (active) | -14.6% (active) | 12.1% | -58% (active) | 26.9% | 16.2% | 5.85% (active) | 10.5% | -59.3% (active) |
| FC(F)(F)c1nn[nH]n1 | 96.6% | 94.8% | 111% | 125% | 117% | 102% | 94.1% | 107% | 122% | 99.5% | 113% | 100% | 116% | 104% | 94.5% | 106% | 106% | 110% | 112% |
| O=C(CCl)N1c2ccccc2Oc2ccc3ccccc3c21 | -48.4% (active) | 3.48% (active) | 91.4% | -16.6% (active) | 2.15% (active) | -83.1% (active) | 30% | -89.4% (active) | -94.2% (active) | -7.27% (active) | 2.96% (active) | -49% (active) | -26.8% (active) | -83.7% (active) | -39.3% (active) | -15.8% (active) | -80.1% (active) | 8.99% (active) | -70% (active) |
| COc1ccc([C@H]2c3[nH]c4ccccc4c3C[C@H]3C(=O)N(CCCCCCC(=O)NO)CC(=O)N23)cc1 | 34.6% | 76.9% | 53.2% | 42.9% | 47% | 4.51% (active) | 60% | 83.6% | 22.9% | 24.2% | 6.77% (active) | -4% (active) | 45.3% | 22.2% | 69.7% | 34.8% | 38.1% | 27.7% | 22.4% |
| CC(SC(C)C(=O)N/N=C/c1cccc(Cl)c1)C(=O)N/N=C\c1cccc(Cl)c1 (configuration not stated) | 86.8% | 93.2% | 84.3% | 90.4% | 20.5% | 60% | 15.2% | 90.9% | 74.7% | 71.9% | 79.7% | 88.9% | 28.1% | 91.2% | 69% | 66.2% | 106% | 104% | 85.1% |
| Cc1ccc(Nc2cccc3ccccc23)cc1 | 83.6% | 90.1% | 82.8% | 91.9% | 103% | 68.4% | 90.5% | 88.9% | 101% | 109% | 63% | 94.2% | 88.5% | 91.2% | 92.4% | 112% | 99.8% | 86.4% | 89.6% |
| Cc1ccccc1NC(=O)c1sc2nc3c(cc2c1N)C(=O)CCC3 | 50.6% | 65.8% | 71.4% | 38.2% | 15.3% | 12.5% | 37.6% | 51.6% | 6.12% (active) | 18.3% | 22.1% | 66.5% | 61.6% | -10.4% (active) | 65.4% | 57.2% | 27.6% | 61% | 41.5% |
| Clc1cccc(CNc2c3ccccc3nc3ccccc23)c1 | 32% | 48% | 31.3% | 45.5% | 14.2% | 41.7% | 27.9% | 25.2% | 0.537% (active) | 31.6% | 5.03% (active) | 45% | 29.4% | 19% | 60.6% | 20.8% | 9.28% (active) | 45.4% | 35.5% |
| C=CC(=O)N1CN(C(=O)C=C)CN(C(=O)C=C)C1 | 67.4% | 87% | 108% | 88.3% | 102% | -35.4% (active) | 94.6% | 95.7% | -44.4% (active) | 77% | 23.5% | -41.9% (active) | 103% | 10.2% | 85.3% | 112% | 71.7% | 48% | 87.1% |
| CCCCCCCC/C=C/CCCCCCCC1=NC(C)(C)CN1c1ccccc1 | 89.1% | 99% | 116% | 100% | 103% | 65.1% | 91.6% | 81.8% | 97.8% | 97.2% | 65.9% | 115% | 103% | 85% | 91.9% | -5.3% (active) | 96.9% | 90.2% | 99.7% |
| O=C(CCCCCCN1CC(=O)N2[C@@H](c3ccc(Cl)c(Cl)c3)c3[nH]c4ccccc4c3C[C@H]2C1=O)NO | 54% | 84.8% | 53.5% | 54.1% | 39.1% | 17.8% | 79.9% | 71.8% | 58.9% | 56.7% | 17.9% | 40% | 44.4% | 36.5% | 74.7% | 61.8% | 52% | 65.5% | 50.6% |
| NC(CCC(=O)NC(CS)C(=O)NCC(=O)O)C(=O)O (configuration not stated) | 108% | 101% | 126% | 103% | 106% | 98.3% | 94.2% | 109% | 104% | 112% | 84.2% | 122% | 117% | -24.6% (active) | 103% | 104% | 105% | 101% | 108% |
| COc1ccc(-c2nc3ccccc3n3cccc23)cc1 | 86.1% | 94.7% | 96.6% | 116% | 112% | 101% | 102% | 100% | 120% | 119% | 96.3% | 127% | 97.9% | 135% | 109% | 114% | 101% | 109% | 100% |
| S=C(Nc1ccc(Cl)cc1)Nc1ccc(Cl)cc1 (tested in a mixture with another compound) | 1.65% (active) | 16.4% | 4.59% (active) | 6.8% (active) | -17.4% (active) | -27.9% (active) | 1.68% (active) | 22.1% | -95.7% (active) | 22.2% | 12.1% | -7.85% (active) | -58.7% (active) | 9.51% (active) | 23% | -6.55% (active) | 19.1% | -14.7% (active) | 19% |
| CCn1c(=O)c(C(=O)NCCCO)c(O)c2ccccc21 | 110% | 99.1% | 134% | 101% | 111% | 101% | 103% | 106% | 110% | 122% | 89.9% | 123% | 106% | -24.8% (active) | 94.3% | 110% | 96.8% | 125% | 124% |
| COc1ccc(CNc2c3ccccc3nc3ccc(OC)cc23)cc1 | 21.4% | 33.8% | 23.5% | 34.1% | 6.48% (active) | 26.2% | 14.6% | 15% | -51.4% (active) | 20% | 0.27% (active) | 7.06% (active) | 23.6% | -2.57% (active) | 40.2% | 19.4% | 8.46% (active) | 6.58% (active) | 19.5% |
| CC1CCCN(CCCCOc2ccc(-c3ccc(C#N)cc3)cc2)C1 (configuration not stated) | 82.6% | 93.4% | 99.9% | 97.7% | 99.1% | 59.6% | 60.2% | 90.1% | 75.1% | 101% | 62% | 120% | 84.6% | 94.6% | 92.5% | 94.6% | 98.4% | 66.6% | 83.2% |
| Cc1ccc(C)c(NC(=O)c2sc3c(=O)[nH]cnc3c2C)c1 | 93.4% | 106% | 103% | 80.8% | 81.9% | 64.9% | 74.6% | 89.9% | 83.3% | 108% | 29.6% | 62.6% | 97.4% | 90.1% | 101% | 73.3% | 94.2% | 94.5% | 57.8% |
| O=C(/C=C/c1ccccc1)c1c[nH]c2ccccc2c1=O | 9.55% (active) | 8.22% (active) | -7.62% (active) | 23.6% | -32.8% (active) | 0.426% (active) | 3.17% (active) | 4.48% (active) | 0.617% (active) | 7.22% (active) | 11.1% | 43.6% | -1.53% (active) | 18.1% | -14.1% (active) | -51.7% (active) | -24.5% (active) | 58.9% | -24% (active) |
